{"source": "PubChem BioAssay (Tox21)", "note": "Records with an inconclusive call do not appear. Calls of active or inactive are those of the source. Calls come from the whole dose curve; as a rule, active = well fitted activation curve with a large enough effect in the repeat runs; inconclusive = weak or mixed curves; inactive = flat fitted curve, though single readings scatter. % is set by controls: 0 for no effect and ±100 for the full control effect; potency is the fitted concentration of half-maximal effect."}
{"assay": "A CellTox Green Cytotoxicity Assay to monitor cytotoxicity in HEK293 cells - 16 hour (AID 1224888); note: nearly all actives have a fitted effect of over 35% in size", "conditions": "CellTox Green fluorescence; series mostly up to 76.8 µM; activity change: at the top concentration", "description": "National Center for Advancing Translational Sciences [NCATS]\nNIH Chemical Genomics Center [NCGC]\nU.S. Environmental Protection Agency [EPA]\nNational Institutes of Environmental Health Sciences [NIEHS]\nNational Toxicology Program [NTP]\nCell-based models are critical for drug discovery. Determining the natural cytotoxic effects resulting from test compounds is an essential research activity. A CellTox Green Cytotoxicity Assay to monitor cytotoxicity in real time of continues cell culture during 40 hours of the compound treatment was used to screen Tox21 10K library compounds in Hek293 cells. CellTox Green Cytotoxicity Assay is a nonlytic, homogeneous, biofluorescent method to measure cytotoxicity in cell culture after experimental manipulation. The assay system uses a proprietary asymmetric cyanine dye that is excluded from viable cells but preferentially stains the dead cell's DNA. […] Viable cells produce no appreciable increases in fluorescence. Therefore, the fluorescence signal produced by the binding interaction with dead cell DNA is proportional to cytotoxicity.\nThe mixture of Hek293 cell suspension and reagents were dispensed at 600cells/6 ul/well in 1536-well tissue culture treated black solid bottom plates using a Multidrop dispenser. After the assay plates were incubated at a 37 C/5% CO2 incubator for 5 hours, 23 nL of compounds dissolved in DMSO, positive and negative controls was transferred to the assay plate by a pintool work station. The plates were incubated at 37 C for 40 hours. The fluorescence intensity were measured at 0h, 8h, 16h, 24h, 32h and 40h time points using ViewLux plate reader during compound treatment."}
{"molecule": "CC1(C)[C@H](C=C(Cl)Cl)[C@@H]1C(=O)O[C@@H](C#N)c1cccc(Oc2ccccc2)c1", "activity change": "-24.2% (inactive)"}
{"molecule": "[CH3][Sn]([CH3])([Cl])[Cl]", "Potency": "inactive"}
{"molecule": "Cc1cc(=O)[nH]o1", "activity change": "-3.51% (inactive)"}
{"molecule": "COc1c(C(C)(C)C)cc([N+](=O)[O-])c(C)c1[N+](=O)[O-]", "activity change": "6.42% (inactive)"}
{"molecule": "CC(C)(C)C(O)C(Oc1ccc(Cl)cc1)n1cncn1", "note": "(stereo not given)", "activity change": "-9.5% (inactive)"}
{"molecule": "CCOC(=O)C(Cl)C(C)=O", "note": "(stereo not given)", "activity change": "25.2% (inactive)"}
{"molecule": "CCN(C)N=O", "activity change": "-15% (inactive)"}
{"molecule": "O=C(CCl)c1ccc(Cl)cc1Cl", "Potency": "inactive"}
{"molecule": "Clc1cccc(SC2CCNCC2)n1", "activity change": "-17.1% [at 35.3 µM, hits give high values] (inactive)"}
{"molecule": "CCCCCC[N+](=O)[O-]", "activity change": "5.02% (inactive)"}
{"molecule": "CCC(Br)(CC)C(=O)NC(N)=O", "activity change": "-0.914% (inactive)"}
{"molecule": "ClCCCCBr", "activity change": "0.582% (inactive)"}
{"molecule": "CC(=O)C(C)(C)C", "activity change": "-0.225% (inactive)"}
{"molecule": "O=C=Nc1ccc(Cl)cc1", "activity change": "1.53% (inactive)"}
{"molecule": "CC(C)=CCOc1c2occc2cc2ccc(=O)oc12", "activity change": "1.81% [at 35.3 µM, hits give high values] (inactive)"}
{"molecule": "C=CC(=O)OCCCCO", "activity change": "-6.71% (inactive)"}
{"molecule": "CCOP(O)OCC", "activity change": "0.916% (inactive)"}
{"molecule": "CCCCc1c(C)nc(NCC)nc1OS(=O)(=O)N(C)C", "activity change": "0.267% (inactive)"}
{"molecule": "CC(C)N(CCC(C(N)=O)(c1ccccc1)c1ccccn1)C(C)C", "note": "(stereo not given)", "activity change": "-12.5% [at 35.3 µM, hits give high values] (inactive)"}
{"molecule": "CN1[C@@H]2CC[C@H]1CC(OC(=O)c1cc(Cl)cc(Cl)c1)C2", "note": "(stereo not given in full)", "activity change": "9.75% [at 35.3 µM, hits give high values] (inactive)"}
{"molecule": "CCCC(Cn1cncn1)c1ccc(Cl)cc1Cl", "note": "(stereo not given)", "activity change": "14.9% (inactive)"}
{"molecule": "O=NN1CCNCC1", "activity change": "-2.05% (inactive)"}
{"molecule": "[O-][Cl+]O", "activity change": "-0.734% (inactive)"}
{"molecule": "O=NN1CCCCCC1", "activity change": "-6.64% (inactive)"}
{"molecule": "C[C@@H]1CC[C@H]2[C@@H](C)C(=O)O[C@@H]3O[C@@]4(C)CC[C@@H]1[C@]32OO4", "activity change": "-4.91% [at 35.3 µM, hits give high values] (inactive)"}
{"molecule": "N#Cc1ccc(Cl)cc1", "activity change": "1.6% (inactive)"}
{"molecule": "O=C(O)c1ccccc1C(=O)Nc1cccc2ccccc12", "activity change": "2.24% (inactive)"}
{"molecule": "CCOP(=O)(OCC)O/C(=C/Cl)c1ccc(Cl)cc1Cl", "activity change": "2.74% (inactive)"}
{"molecule": "O=S(=O)(O)C(F)(F)C(F)(F)C(F)(F)C(F)(F)F", "activity change": "-1.68% (inactive)"}
{"molecule": "O=[N+]([O-])C(Br)(CO)CO", "activity change": "1.95% (inactive)"}
{"molecule": "CC(c1ccc(O)cc1)(c1ccc(O)cc1)c1ccc(O)cc1", "activity change": "-1.93% (inactive)"}
{"molecule": "O=C(NC(=O)c1c(F)cccc1F)Nc1ccc(OC(F)(F)C(F)OC(F)(F)F)c(Cl)c1", "note": "(stereo not given)", "activity change": "-2.98% [at 35.3 µM, hits give high values] (inactive)"}
{"molecule": "NNC(=O)c1cccnc1", "activity change": "1.32% (inactive)"}
{"molecule": "Cl/C=C\\Cl", "activity change": "-11.4% (inactive)"}
{"molecule": "CC1Sc2c(C(=O)O)c(=O)c3cc(F)c(N4CCNCC4)cc3n21", "note": "(stereo not given)", "activity change": "-1.2% [at 35.3 µM, hits give high values] (inactive)"}
{"molecule": "CCOC(=O)COc1cc(-c2nn(C)c(OC(F)F)c2Cl)c(F)cc1Cl", "activity change": "-9.24% (inactive)"}
{"molecule": "COc1nn(CSP(=S)(OC)OC)c(=O)s1", "activity change": "2.07% (inactive)"}
{"molecule": "c1ccoc1", "activity change": "-9.17% (inactive)"}
{"molecule": "CC(=O)c1cc2c(cc1C)C(C)(C)C(C)CC2(C)C", "note": "(stereo not given)", "Potency": "19.5 µM (active)"}
{"molecule": "OC(c1ccc(Cl)cc1)(c1ccc(Cl)cc1)c1cccnc1", "activity change": "-5.6% (inactive)"}
